# High-throughput results: PubChem BioAssay, National Center for Advancing Translational Sciences (NCATS)
# Hits are enriched below; roughly 9.8% of the tested compounds scored in any of these assays.
# CBFb RUNX1 block = qHTS Assay for Compounds Blocking the Interaction Between CBF-beta and RUNX1 for the Treatment of Acute Myeloid Leukemia; AID 1477, 2009; Runt-related transcription factor 1 (Homo sapiens) + Core-binding factor subunit beta …; Potency, µM (top dose mostly 59.8 µM), without a hit: at the highest dose activity, negative = inhibition, hits mostly inhibitors; 230,000 tested, under 10 active; AlphaScreen CBFb-His/RUNX1-biotin binding, biochemical; note: % of control where 0% means no effect
#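 CBF-beta (His) and RUNX1 (biotin), 30 nM each; 20 min preassociation; + compound, 15 min; + beads 50 ng each (Ni, streptavidin), 90 min; RT; AlphaScreen read.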
# KDM4E inh = qHTS Assay for Inhibitors of Human Jumonji Domain Containing 2E (JMJD2E); Potency, µM (titrated, usually from 57.1 µM), for the others: at the highest dose activity change, negative = inhibition, actives largely listed as inhibitors; Lysine-specific demethylase 4E (Homo sapiens), B2RXH2; JMJD2E catalytic domain, FDH-coupled NADH fluorescence (FDH is formaldehyde dehydrogenase); AID 2147, 2009; 230,000 tested, 1.6% active; active = well fitted inhibition curve with a large enough effect, not every such curve was filed as active; inconclusive = small, poorly fitted or top-dose-only effect, or another doubt; inactive = no such curve, though single readings can be large or run the other way;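 note: potency is the fitted concentration of half-maximal effect; 0% = wells with enzyme and -100% = buffer wells without enzyme; nearly all actives have a fitted effect of over 50% in size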
# HPGD inh = qHTS Assay for Inhibitors of HPGD (15-Hydroxyprostaglandin Dehydrogenase) | AID 894, 2007 | Potency, µM, without a hit: top-dose activity change, negative = inhibition, hits mostly inhibitors | 15-hydroxyprostaglandin dehydrogenase [NAD(+)] (Homo sapiens), P15428 | purified HPGD, NADH fluorescence kinetic, PGE2 substrate | 150,000 tested, 4.3% active; active = well fitted inhibition curve with a large enough effect, not every such curve was filed as active; inconclusive = small, poorly fitted or top-dose-only effect, or another doubt; inactive = no such curve, though single readings can be large or run the other way; note: potency is the fitted concentration of half-maximal effect; % is set by controls: 0 for no effect and ±100 for the full control effect
# Target sequence (P15428 whole entry, looked up): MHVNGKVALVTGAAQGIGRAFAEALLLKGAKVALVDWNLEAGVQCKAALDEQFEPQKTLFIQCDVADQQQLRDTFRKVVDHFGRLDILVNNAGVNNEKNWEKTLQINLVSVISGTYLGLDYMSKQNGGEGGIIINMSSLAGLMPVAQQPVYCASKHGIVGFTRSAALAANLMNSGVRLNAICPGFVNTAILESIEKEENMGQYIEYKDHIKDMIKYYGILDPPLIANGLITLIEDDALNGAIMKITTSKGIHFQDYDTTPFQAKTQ
#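 NADH formation kinetics: reaction with 30 uM PGE2 and 1 mM NAD+ (final), 20 nM enzyme, Tris-HCl pH 8 with Tween 20, after 15 min compound preincubation at room temperature. Fluorescence change, last versus first of five reads.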
# ALDH1A1 inh = qHTS Assay for Inhibitors of Aldehyde Dehydrogenase 1 (ALDH1A1); Aldehyde dehydrogenase 1A1 (Homo sapiens), P00352; Purified ALDH1A1, NADH fluorescence, propionaldehyde substrate; Potency, µM (highest dose often 75.3 µM), for the others: top-dose activity, negative = inhibition, usual class: inhibitors; 220,000 tested, 7.3% active; AID 1030, 2008; active = well fitted inhibition curve with a large enough effect, not every such curve was filed as active; inconclusive = small, poorly fitted or top-dose-only effect, or another doubt; inactive = no such curve, though single readings can be large or run the other way;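 note: potency is the fitted concentration of half-maximal effect; plate controls were no enzyme wells and a reference inhibitor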
# Target sequence (P00352 whole entry, looked up): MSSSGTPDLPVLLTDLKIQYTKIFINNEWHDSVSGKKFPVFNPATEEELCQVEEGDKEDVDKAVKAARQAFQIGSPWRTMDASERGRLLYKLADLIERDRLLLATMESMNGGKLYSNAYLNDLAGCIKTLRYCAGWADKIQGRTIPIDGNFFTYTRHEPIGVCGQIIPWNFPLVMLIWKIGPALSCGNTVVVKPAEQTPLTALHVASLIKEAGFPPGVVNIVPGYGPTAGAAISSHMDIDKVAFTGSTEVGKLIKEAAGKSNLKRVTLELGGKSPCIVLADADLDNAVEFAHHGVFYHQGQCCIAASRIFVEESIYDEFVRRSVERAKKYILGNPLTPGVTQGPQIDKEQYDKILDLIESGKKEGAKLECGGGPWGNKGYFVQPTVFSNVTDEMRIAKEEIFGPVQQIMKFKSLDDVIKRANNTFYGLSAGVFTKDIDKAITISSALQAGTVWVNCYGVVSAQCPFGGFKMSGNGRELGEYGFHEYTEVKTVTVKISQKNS
# HttQ103 aggreg = qHTS Multiplex Assay to Identify Dual Action Probes in a Cell Model of Huntington: Aggregate Formation (GFP); 220,000 tested, 1.1% active; Potency, µM (highest dose often 46.1 µM), for the others: at the top dose activity change, negative = inhibition, hits mostly inhibitors; PC12 HttQ103-GFP aggregates, Acumen cytometry, 40 h; note: potency is the fitted concentration of half-maximal effect; % is set by controls: 0 for no effect and ±100 for the full control effect; nearly all actives have a fitted effect of over 60% in size
#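 PC12/HTTQ103-GFP, ecdysone-inducible; teb 100 nM; cpd qHTS titration; GFP aggregates read on laser cytometer, Ex 488/Em 500-530 nm.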
# HTT cytoprotect = qHTS Multiplex Assay to Identify Dual Action Probes in a Cell Model of Huntington: Cytoprotection (ATP) | PC12 HTT-Q103 induced, cytoprotection, ATP luminescence, 40 h | Potency, µM (titrated, usually from 56.4 µM), inactives show cytoprotection (ATP increase), most hits filed as activators | 230,000 tested, 0.14% active; note: potency is the fitted concentration of half-maximal effect; % of control where 0% means no effect; nearly all actives have a fitted effect of over 45% in size
#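 Readout: ATPlite luminescence (ATP level). Model: stable PC12, inducible Htt exon1 Q103-GFP. Inducer: tebufenozide, 100 nM final. Compounds: dose series. No G418 in medium.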
# * hit, by the source's call; ? = inconclusive; . = no result shown; [ ] = remark or other dose. Unless noted, calls come from the whole dose curve; as a rule, active = well fitted curve in the direction sought with a large enough effect; inconclusive = small, poorly fitted or top-dose-only effect, or another doubt; inactive = no such curve, though single readings can be large; an effect the other way counts as inactive or inconclusive.
SMILES,CBFb RUNX1 block,KDM4E inh,HPGD inh,ALDH1A1 inh,HttQ103 aggreg,HTT cytoprotect
COc1cc(OC)cc(C(=O)NC(=S)Nc2ccc3c4c(cccc24)CC3)c1,5%,-5%,-13%,7.9µM*,5%,13%[10 µM]
CSc1ccc(S(=O)(=O)NCCOc2ccccc2C)cc1,11%,1%,-20%,13µM*,-3%,9%
Cc1ccc(C(=O)N2NC(c3ccccc3F)C3C(=O)N(c4cccc(C)c4)C(=O)C32)cc1 (stereo not drawn),-4%[2.36 µM],-7%,-28%,2.5µM*,3%,.
Cc1ccc(NC(=O)Cn2c(O)c(N=NS(=O)(=O)c3ccc(C)cc3)c3ccccc32)cc1,0%,3%,-6%,0.35µM*,12%,-11%[10 µM]
CC(CC(=O)NCC1CCCO1)c1ccccc1 (stereo not drawn),1%,-2%,16µM*,15%,25%,1%[10 µM]
O=C(NNC(=S)Nc1ccc(Br)cc1)c1ccc(N2CCOCC2)c([N+](=O)[O-])c1,1%,-5%,35µM*,0.89µM*,21%,7%[10 µM]
COC(=O)c1ccc(NC(=S)NNC(=O)c2ccccc2)cc1,13%,-57%,.,8.9µM*,21%[9.22 µM],21%[10 µM]
CCN1C(=O)CSc2ccc(C(=O)NCc3ccccc3OC)cc21,-1%,3%,-15%,10µM*,-20%,5%
Cc1ccc(CNC(=O)C2COc3ccccc3O2)cc1 (stereo not drawn),8%,-9%,.,?,-2%[9.22 µM],-11%[10 µM]
O=C(c1ccc(Br)cc1)c1cc([N+](=O)[O-])ccc1N1CCCCC1,-11%,-1%,-13%,2.8µM*,27%,-112%
O=C(NC1CCCC1)C(c1ccncc1)N(Cc1ccccc1)C(=O)c1ccc(-c2ccccc2)[nH]1 (stereo not drawn),-10%,-3%,-20%,22µM*,?,-13%[10 µM]
Cc1sc2ncnc(NCCN3CCOCC3)c2c1C,1%,?,-5%,-11%,11µM*,-4%
O=C1CCC(c2ccccc2)N1C(=O)c1cccnc1 (stereo not drawn),-6%,-8%,-10%,0%,-22%,15%[10 µM]
COC(=O)c1c(-c2ccc(C)cc2)csc1NC(=O)Cc1ccc(OC)c(OC)c1,-5%,-23%,?,?,?,-15%
CCCSC1=C(C#N)C(c2ccc(O)c(OC)c2)CC(=O)N1 (stereo not drawn),4%,-4%,-12%,-2%,-1%,-15%
CCOC(=O)c1oc2ccc(Cl)cc2c1NC(C)=O,13%,?,.,-2%,7%,-28%
Cc1cccc(N2C(=O)c3ccc(C(=O)Nc4c[nH]c(=O)[nH]c4=O)cc3C2=O)c1,7%,-4%,.,.,-30%[9.22 µM],-6%[10 µM]
C=CCn1c(SCc2nc(N)nc(N3CCCCC3)n2)nnc1-c1ccco1,1%,-3%,16µM*,22µM*,14%,-19%
CN(Cc1ccco1)c1ccnc(-c2cccc(C#N)c2)n1,.,.,.,?,.,-46%
Cc1ccc(S(=O)(=O)N(C)CCCC(=O)Nc2ccccn2)cc1,.,.,.,.,.,-5%[10 µM]
C=CCOn1c(C)c(C(C)=O)c2c3no[n+]([O-])c3ccc21,8%,8%,-10%,8%,22µM*,7%[10 µM]
CCCOc1ccc(C2c3c(oc4ccccc4c3=O)C(=O)N2CCCN2CCOCC2)cc1 (stereo not drawn),1%,?,-26%,8.9µM*,-13%,-1%
C[n+]1cccc2cccc([O-])c21,?,16µM*,.,10%,7%[9.22 µM],17%[10 µM]
Cc1[nH]n(-c2ccccc2)c(=O)c1C=Nc1ccc(S(=O)(=O)N=C(N)N)cc1,3%,-7%,.,.,-9%[9.22 µM],-24%[10 µM]
Cc1nn(C)c(Sc2ccccc2N)c1[N+](=O)[O-],-6%,?,.,4µM*,-4%[9.22 µM],18%[10 µM]
SMILES,CBFb RUNX1 block,KDM4E inh,HPGD inh,ALDH1A1 inh,HttQ103 aggreg,HTT cytoprotect
Cc1ccc(F)cc1NC(=O)CN1CCN(c2ccccn2)CC1,-11%,1%,.,-2%,-4%,-16%
CCCCC(=O)Nc1ccccc1C(C)C,6%,-3%,.,1%,6%[9.22 µM],5%[10 µM]
C=C(C)Cn1cnc2c(oc3nc4c(cc32)CCCC4)c1=O,4%,?,.,1µM*,7%[9.22 µM],7%[10 µM]
COc1ccc(S(=O)(=O)Nc2nnc(C)s2)cc1,-3%,-4%,32µM*,?,-1%,-14%[10 µM]
COCCOn1c(SCCOC)nc2ccccc2c1=O,7%,-2%,.,?,-12%[9.22 µM],-7%[10 µM]
CCCCCCN(C(=O)CCCCCN1C(=O)NC(C2CCCCC2)C(C(=O)OCc2ccccc2)=C1C)C(C(=O)NCCCC)c1ccc(OCC(=O)OC)c(C(=O)OC)c1 (stereo not drawn),0%,-1%,-16%,28µM*,.,-36%
COc1ccc(/C=N/NS(=O)(=O)c2ccc(C)cc2)cc1OC(=O)c1ccc(C)cc1,-20%,0%,-23%,?,18%,30%
C=CCn1c(CCC(O)COCCC)n[nH]c1=S (stereo not drawn),11%,?,.,-1%,7%[9.22 µM],19%[10 µM]
CCOC(=O)N1CCN(C(=O)CN(c2cc(Cl)ccc2OC)S(=O)(=O)c2ccccc2)CC1,0%,3%,-5%,25µM*,8%,-11%
O=c1oc2ccccc2c(NCc2ccc(Cl)cc2)c1[N+](=O)[O-],-8%,0%,.,.,7%[9.22 µM],10%[10 µM]
CC(=O)Nc1ccc(C(=O)Nc2nc(-c3ccccn3)cs2)cc1,?,?,.,?,?,-60%
O=C(NCCC1=CCCCC1)NC12CC3CC(CC(C3)C1)C2,4%,-14%,-6%,?,22µM*,-11%[10 µM]
Cc1ccc(NC(=O)Cn2cccc2)cc1,-6%,-3%,.,-10%,-7%,-48%
O=C(Cc1ccc(Br)cc1)Nc1cccc(Cl)c1,17%,3%,.,8%,16%,.
CCc1cccc(CC)c1NC(=O)CSc1nnc(CCC(=O)O)c(=O)[nH]1,-7%,-21%,.,-6%,19%,.
COCCCn1c(C)c(C(C)=O)cc(NC(=O)c2ccccc2)c1=O,-11%,-6%,.,2µM*,6%,-3%[10 µM]
